Laboratory results from PubChem BioAssay AID1159580 (chemical genetic matrix, 2015).
The campaign covered roughly 5,500 compounds. About 2,000 (36%) were called active. About 18% were inconclusive and are not listed. No stated cut-off is given here; in the data, active means normalized growth mostly below about 0.91 (no sharp cut-off); inconclusive means no clear call, values can overlap the other calls; inactive means mostly above about 0.92. The list shows a part of the results.

Assay: chemical genetic growth profiling, strain panel (AID 1159580);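 further: tested at 20 µM; growth read once vehicle control cultures reached saturation at 30 °C; 1 = growth at the plate median or of vehicle wells; lower values mean less growth of the strain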
Settings: growth OD
[1] = S. cerevisiae deletion strains, locus YAL013W, strain DEP1, hits give low values
[2] = S. cerevisiae deletion strains, locus YBR229C, strain ROT2, hits give low values
[3] = S. cerevisiae deletion strains, locus YDL101C, strain DUN1, hits give low values
[4] = S. cerevisiae deletion strains, locus YDR150W, strain NUM1, hits give low values
[5] = S. cerevisiae deletion strains, locus YEL061C, strain CIN8, hits give low values
[6] = S. cerevisiae deletion strains, locus YGR078C, strain PAC10, hits give low values
[7] = S. cerevisiae deletion strains, locus YHR030C, strain SLT2, hits give low values
[8] = S. cerevisiae deletion strains, locus YHR087W, strain rtc3, hits give low values
[9] = S. cerevisiae deletion strains, locus YJR043C, strain POL32, hits give low values
[10] = S. cerevisiae deletion strains, locus YJR075W, strain HOC1, hits give low values
[11] = S. cerevisiae deletion strains, locus YLR039C, strain RIC1, hits give low values
[12] = S. cerevisiae deletion strains, locus YLR058C, strain SHM2 (second series), hits give low values
[13] = S. cerevisiae deletion strains, locus YLR085C, strain ARP6, hits give low values
[14] = S. cerevisiae deletion strains, locus YLR262C, strain YPT6, hits give low values
[15] = S. cerevisiae deletion strains, locus YML094W, strain GIM5, hits give low values
[16] = S. cerevisiae deletion strains, locus YMR219W, strain ESC1, hits give low values
[17] = S. cerevisiae deletion strains, locus YMR263W, strain SAP30, hits give low values
[18] = S. cerevisiae deletion strains, locus YNL153C, strain GIM3, hits give low values
[19] = S. cerevisiae deletion strains, locus YNL298W, strain CLA4 (second series), hits give low values
[20] = S. cerevisiae deletion strains, locus YNL322C, strain KRE1, hits give low values
[21] = S. cerevisiae deletion strains, locus YNR030W, strain Alg12, hits give low values
[22] = S. cerevisiae deletion strains, locus YPL055C, strain LGE1, hits give low values
[23] = S. cerevisiae deletion strains, locus YPL241C, strain CIN2, hits give low values
[24] = S. cerevisiae deletion strains, locus YPR135W, strain CTF4, hits give low values
[25] = S. cerevisiae strains, strain wild type, hits give low values

Measured: normalized growth

CC(=O)OCc1ccc(/C=C(\C#N)S(=O)(=O)c2ccc(Cl)cc2)o1
inactive: [1] 1.01 | [2] 1.01 | [3] 1.01 | [4] 1.06 | [5] 1 | [6] 1.01 | [7] 0.923 | [8] 0.983 | [9] 1.04 | [10] 0.956 | S. cerevisiae deletion strains, locus YKL190W, strain CNB1, hits give low values 1.02 | [11] 0.992 | [12] 0.996 | [13] 0.923 | [14] 1.01 | [15] 0.993 | [16] 0.993 | [17] 1.06 | S. cerevisiae deletion strains, locus YMR307W, strain GAS1, hits give low values 0.869 | [18] 1.03 | [19] 1.01 | [20] 0.985 | [21] 0.985 | [22] 1.13 | [23] 0.98 | [24] 0.966 | [25] 1.02

Cn1cncc1S(=O)(=O)/C(C#N)=C/c1ccccc1Sc1ccc(Cl)cc1
inactive: S. cerevisiae deletion strains, locus YAR019C, strain CDC15, hits give low values 0.987 | S. cerevisiae deletion strains, locus YBL105C, strain PKC1, hits give low values 0.973 | S. cerevisiae deletion strains, locus YBR135W, strain CKS1, hits give low values 0.975 | S. cerevisiae deletion strains, locus YBR136W, strain MEC1, hits give low values 0.972 | S. cerevisiae deletion strains, locus YBR160W, strain CDC28, hits give low values 0.983 | S. cerevisiae deletion strains, locus YDL017W, strain CDC7, hits give low values 0.976 | S. cerevisiae deletion strains, locus YDL028C, strain MPS1, hits give low values 0.979 | [3] 0.976 | S. cerevisiae deletion strains, locus YDL108W, strain KIN28, hits give low values 0.979 | S. cerevisiae deletion strains, locus YDL132W, strain cdc53, hits give low values 0.97 | S. cerevisiae deletion strains, locus YDL214C, strain PRR2, hits give low values 0.771 | S. cerevisiae deletion strains, locus YDR052C, strain DBF4, hits give low values 0.983 | S. cerevisiae deletion strains, locus YDR054C, strain cdc34, hits give low values 0.982 | S. cerevisiae deletion strains, locus YDR226W, strain ADK1, hits give low values 0.962 | S. cerevisiae deletion strains, locus YDR477W, strain SNF1, hits give low values 0.773 | S. cerevisiae deletion strains, locus YER123W, strain YCK3, hits give low values 0.729 | S. cerevisiae deletion strains, locus YER133W, strain GLC7, hits give low values 0.786 | S. cerevisiae deletion strains, locus YFL009W, strain cdc4, hits give low values 0.971 | S. cerevisiae deletion strains, locus YFL029C, strain CAK1, hits give low values 0.984 | S. cerevisiae deletion strains, locus YFR003C, strain YPI1, hits give low values 0.98 | S. cerevisiae deletion strains, locus YFR028C, strain CDC14, hits give low values 0.969 | S. cerevisiae deletion strains, locus YGR040W, strain KSS1, hits give low values 0.752 | S. cerevisiae deletion strains, locus YGR052W, strain FMP48, hits give low values 0.713 | S. cerevisiae deletion strains, locus YGR092W, strain DBF2, hits give low values 0.619 | S. cerevisiae deletion strains, locus YHR079C, strain IRE1, hits give low values 0.668 | S. cerevisiae deletion strains, locus YHR205W, strain SCH9, hits give low values 0.617 | S. cerevisiae deletion strains, locus YIL147C, strain SLN1, hits give low values 0.973 | S. cerevisiae deletion strains, locus YJL095W, strain BCK1, hits give low values 0.726 | S. cerevisiae deletion strains, locus YJL128C, strain PBS2, hits give low values 0.944 | S. cerevisiae deletion strains, locus YJL157C, strain FAR1, hits give low values 0.723 | S. cerevisiae deletion strains, locus YJR016C, strain ILV3, hits give low values 0.982 | S. cerevisiae deletion strains, locus YJR066W, strain TOR1 (second series), hits give low values 0.771 | S. cerevisiae deletion strains, locus YJR066W, strain TOR1, hits give low values 0.678 | S. cerevisiae deletion strains, locus YKL048C, strain ELM1, hits give low values 0.845 | S. cerevisiae deletion strains, locus YKL067W, strain YNK1, hits give low values 0.854 | S. cerevisiae deletion strains, locus YKL101W, strain HSL1, hits give low values 0.828 | S. cerevisiae deletion strains, locus YKL193C, strain SDS22, hits give low values 0.976 | S. cerevisiae deletion strains, locus YKL203C, strain TOR2, hits give low values 0.815 | S. cerevisiae deletion strains, locus YML070W, strain DAK1, hits give low values 0.8 | S. cerevisiae deletion strains, locus YMR001C, strain CDC5, hits give low values 0.971 | S. cerevisiae deletion strains, locus YMR205C, strain PFK2 (second series), hits give low values 0.829 | S. cerevisiae deletion strains, locus YMR277W, strain FCP1, hits give low values 0.973 | S. cerevisiae deletion strains, locus YNL006W, strain LST8, hits give low values 0.984 | S. cerevisiae deletion strains, locus YNL020C, strain ARK1, hits give low values 0.716 | S. cerevisiae deletion strains, locus YNL161W, strain CBK1, hits give low values 0.978 | S. cerevisiae deletion strains, locus YNL183C, strain NPR1, hits give low values 0.807 | S. cerevisiae deletion strains, locus YNL207W, strain RIO2, hits give low values 0.971 | S. cerevisiae deletion strains, locus YNL222W, strain SSU72, hits give low values 0.98 | S. cerevisiae deletion strains, locus YNL307C, strain MCK1 (second series), hits give low values 0.681 | S. cerevisiae deletion strains, locus YOL078W, strain AVO1, hits give low values 0.966 | S. cerevisiae deletion strains, locus YOR061W, strain CKA2, hits give low values 0.758 | S. cerevisiae deletion strains, locus YOR119C, strain RIO1, hits give low values 0.776 | S. cerevisiae deletion strains, locus YOR231W, strain MKK1, hits give low values 0.794 | S. cerevisiae deletion strains, locus YOR329C, strain SCD5, hits give low values 0.978 | S. cerevisiae deletion strains, locus YPL031C, strain PHO85, hits give low values 0.743 | S. cerevisiae deletion strains, locus YPL153C, strain RAD53, hits give low values 0.798 | S. cerevisiae deletion strains, locus YPL204W, strain HRR25, hits give low values 0.699 | S. cerevisiae deletion strains, locus YPL209C, strain IPL1, hits give low values 0.975 | S. cerevisiae deletion strains, locus YPR025C, strain CCL1, hits give low values 0.977 | S. cerevisiae deletion strains, locus YPR106W, strain ISR1, hits give low values 0.981 | S. cerevisiae deletion strains, locus YPR111W, strain DBF20, hits give low values 0.962 | S. cerevisiae deletion strains, strain NNK1, hits give low values 0.967 | S. cerevisiae deletion strains, strain TSCII, hits give low values 0.974
active: S. cerevisiae deletion strains, locus YFR019W, strain FAB1, hits give low values 0.75 | [7] 0.368 | S. cerevisiae deletion strains, locus YHR082C, strain KSP1, hits give low values 0.6 | S. cerevisiae deletion strains, locus YLR113W, strain HOG1, hits give low values 0.81 | S. cerevisiae deletion strains, locus YLR133W, strain CKI1, hits give low values 0.73 | S. cerevisiae deletion strains, locus YLR403W, strain SFP1, hits give low values 0.619 | S. cerevisiae deletion strains, locus YOL136C, strain PFK27, hits give low values 0.674 | S. cerevisiae deletion strains, locus YPL256C, strain CLN2, hits give low values 0.73

CC(=O)/C(=C\Nc1ncccn1)S(=O)(=O)c1ccc(Cl)cc1
inactive: [1] 1.01 | [2] 1 | S. cerevisiae deletion strains, locus YCL061C, strain MRC1, hits give low values 1 | [3] 1.01 | [4] 0.977 | [5] 1 | [6] 1 | S. cerevisiae deletion strains, locus YGR229C, strain SMI1, hits give low values 1 | [7] 0.822 | [8] 0.98 | S. cerevisiae deletion strains, locus YJL187C, strain SWE1, hits give low values 1 | [9] 1.05 | [10] 0.941 | [11] 0.927 | [12] 0.993 | [13] 0.918 | [14] 0.89 | [15] 0.97 | [16] 0.998 | [17] 0.987 | S. cerevisiae deletion strains, locus YNL128W, strain TEP1, hits give low values 1.01 | [18] 1.01 | [19] 0.954 | [20] 0.946 | [21] 0.975 | [22] 0.925 | [23] 0.98 | [24] 0.9 | [25] 1
